About 1,000 (71%) of roughly 1,400 compounds were called active. So high a share suggests a set chosen from earlier hits. Only a sample is shown. Results with a measured potency or affinity are listed apart. A number with no mark means an inactive call. No rule for the calls is given here.

The nature of the assay: blockers of HIV-1 envelope-mediated cell-cell fusion – cherry-pick, dose response (AID 652057). The note with it: HeLa-JRFL Env/CEM21 cell fusion, luciferase; series mostly up to 35 µM; activity change, negative = inhibition: at the top concentration.
`COc1ccc(-c2nn(C)c(=O)c3ccccc23)cc1NC(=O)COc1ccccc1`: the “activity change, negative = inhibition” value is 12.3%.

On to `COc1ccc(OCC(=O)Nc2cc(-c3nn(C)c(=O)c4ccccc34)ccc2OC)cc1`, for which the “activity change, negative = inhibition” value is -17.9%.

Consider `COc1ccc(NS(=O)(=O)c2ccc3c(c2)OCCO3)cc1OC`, for which the “activity change, negative = inhibition” value is -3.46%.

As to `COc1ccc(N2CCn3c2nc2c3c(=O)n(CCCc3ccccc3)c(=O)n2C)c(OC)c1`, the “activity change, negative = inhibition” value is 15% [at 16 µM].

On to `CCOC(=O)C(C)Oc1cccc2c(=O)n(CC(=O)NCCc3ccc(OC)c(OC)c3)ccc12` (centres undefined), for which the “activity change, negative = inhibition” value was 17.4%.

Turning to `O=C(Cc1ccncc1)N[C@H]1CC[C@@H](CCn2cc(-c3ccccc3F)nn2)O[C@@H]1CO`, the “activity change, negative = inhibition” value is 12.9%.

For the compound `COc1ccc(-c2cn(CC[C@H]3CC[C@H](NS(=O)(=O)c4ccccc4C)[C@H](CO)O3)nn2)cc1`, the “activity change, negative = inhibition” value was -1.92%.

With `O=C(CCN1CCCCC1)N[C@@H]1CC[C@@H](CCn2cc(-c3ccccc3)nn2)O[C@@H]1CO`, the “activity change, negative = inhibition” value is 8.65%.

Consider `O=C(CCN1CCCCC1)N[C@H]1CC[C@H](CCn2cc(-c3ccccc3)nn2)O[C@@H]1CO`, for which the “activity change, negative = inhibition” value was 8.36%.

Regarding `Cc1ccc(C2CC(=O)c3cnc(N4CCc5ccccc5C4)nc3C2)cc1` (centres undefined), the “activity change, negative = inhibition” value was -20.6%.

With `COc1ccccc1N/C(N)=N/c1nc(CSc2ccc(C)cc2)cc(=O)[nH]1`, the “activity change, negative = inhibition” value is -12.1%.

Consider `COc1ccc(NC(=O)C2(C)CCN2Cc2ccccc2OC(F)F)cc1OC` (centres undefined), for which the “activity change, negative = inhibition” value is -7.99%.

Turning to `CCCc1cc(C(=O)NCc2ccc(OC)cc2)no1`, the “activity change, negative = inhibition” value is 10.3%.

As to `CCCCCCCCCCn1c2c(c(=N)c3c1CCC3)CCC2`, the “activity change, negative = inhibition” value was 94.2% [at 16 µM].

For `C[C@H](CO)N1C[C@H](C)[C@H](CN(C)Cc2ccccc2)Oc2c(NC(=O)Nc3ccc4c(c3)OCO4)cccc2C1=O`, the “activity change, negative = inhibition” value is 87%.

As for `C[C@H](CO)N1C[C@H](C)[C@@H](CN(C)CC2CC2)Oc2ccc(NS(C)(=O)=O)cc2CC1=O`, the “activity change, negative = inhibition” value was 14.9%.

Take `C[C@@H]1CN([C@@H](C)CO)C(=O)c2cc(NC(=O)c3ccncc3)ccc2O[C@H]1CN(C)Cc1ccncc1`: the “activity change, negative = inhibition” value is -2.02%.

Consider `C[C@@H]1CN([C@@H](C)CO)C(=O)c2cc(NC(=O)c3ccncc3)ccc2O[C@@H]1CN(C)Cc1ccncc1`, for which the “activity change, negative = inhibition” value was -15.1%.

As for `COc1ccc(NC(=O)CN2CCC(C(N)=O)(N3CCCCC3)CC2)cc1`, the “activity change, negative = inhibition” value was -13.8%.

Turning to `CCc1ccc(C(=O)CN2C(=O)NC(C)(c3ccc(C)cc3)C2=O)cc1` (centres undefined), the “activity change, negative = inhibition” value is -3.01%.

`C=CC[n+]1c(-c2ccc(OC)c(OC)c2)csc1NNC(=O)Nc1ccccc1`: the “activity change, negative = inhibition” value was 22.5%.

With `CC(=O)c1ccc([C@H]2C[C@@]34CN(C(=O)OC(C)(C)C)S(=O)(=O)[C@H]3C[C@H]2O4)cc1`, the “activity change, negative = inhibition” value is -21.5%.

For the compound `CO[C@@H]1CN(C)C(=O)c2cc(NS(=O)(=O)c3ccc(C)cc3)ccc2OC[C@H](C)N(C(=O)NC(C)C)C[C@@H]1C`, the “activity change, negative = inhibition” value was 58.5%.

`O=C(C[C@@H]1C[C@H]2c3cc(NC(=O)C4CCC4)ccc3O[C@H]2[C@H](CO)O1)NCC(F)(F)F`: the “activity change, negative = inhibition” value was 23.8%.

Source of the values: PubChem BioAssay AID652057 (Broad Institute, 2013).
